For assay [1], the target named is Sphingosine kinase 1 (Homo sapiens) (UniProt Q9NYA1). The note with it: at 1 µM.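 Note: mean SPHK1 inhibition value reported from the GSK PKIS kinase panel screen.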
In assay [2] the target is T1, Sphingosine kinase 2 (Homo sapiens) (UniProt Q9NRA0).
T1 sequence (whole entry): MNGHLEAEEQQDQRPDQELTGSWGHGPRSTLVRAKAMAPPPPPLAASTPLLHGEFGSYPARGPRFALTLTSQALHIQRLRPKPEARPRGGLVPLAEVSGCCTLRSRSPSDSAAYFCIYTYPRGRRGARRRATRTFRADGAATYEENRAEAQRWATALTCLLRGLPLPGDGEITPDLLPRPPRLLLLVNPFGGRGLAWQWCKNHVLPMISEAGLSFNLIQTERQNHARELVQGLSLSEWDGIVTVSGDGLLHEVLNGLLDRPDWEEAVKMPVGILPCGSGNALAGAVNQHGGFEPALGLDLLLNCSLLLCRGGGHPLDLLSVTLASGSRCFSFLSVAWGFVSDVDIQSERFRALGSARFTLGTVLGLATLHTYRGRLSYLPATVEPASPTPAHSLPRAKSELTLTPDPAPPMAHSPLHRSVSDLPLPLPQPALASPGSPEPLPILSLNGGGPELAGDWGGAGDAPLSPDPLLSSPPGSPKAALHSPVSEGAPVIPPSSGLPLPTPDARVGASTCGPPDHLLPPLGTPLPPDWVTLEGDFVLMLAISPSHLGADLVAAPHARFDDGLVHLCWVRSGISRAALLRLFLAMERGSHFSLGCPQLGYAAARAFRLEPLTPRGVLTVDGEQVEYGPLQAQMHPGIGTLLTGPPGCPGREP
The note with it: at 0.1 µM.

The target in assay [3] is T1, Sphingosine kinase 2 (Homo sapiens). As to conditions: at 1 µM.
Assay [4] addresses Casein kinase II subunit alpha (Homo sapiens) (UniProt P68400). The note with it: at 0.1 µM.
Assay [5] has the same target. As to conditions: at 1 µM.
The target in assay [6] is T2, Inhibitor of nuclear factor kappa-B kinase subunit alpha (Homo sapiens) (UniProt O15111).
T2 sequence (whole entry): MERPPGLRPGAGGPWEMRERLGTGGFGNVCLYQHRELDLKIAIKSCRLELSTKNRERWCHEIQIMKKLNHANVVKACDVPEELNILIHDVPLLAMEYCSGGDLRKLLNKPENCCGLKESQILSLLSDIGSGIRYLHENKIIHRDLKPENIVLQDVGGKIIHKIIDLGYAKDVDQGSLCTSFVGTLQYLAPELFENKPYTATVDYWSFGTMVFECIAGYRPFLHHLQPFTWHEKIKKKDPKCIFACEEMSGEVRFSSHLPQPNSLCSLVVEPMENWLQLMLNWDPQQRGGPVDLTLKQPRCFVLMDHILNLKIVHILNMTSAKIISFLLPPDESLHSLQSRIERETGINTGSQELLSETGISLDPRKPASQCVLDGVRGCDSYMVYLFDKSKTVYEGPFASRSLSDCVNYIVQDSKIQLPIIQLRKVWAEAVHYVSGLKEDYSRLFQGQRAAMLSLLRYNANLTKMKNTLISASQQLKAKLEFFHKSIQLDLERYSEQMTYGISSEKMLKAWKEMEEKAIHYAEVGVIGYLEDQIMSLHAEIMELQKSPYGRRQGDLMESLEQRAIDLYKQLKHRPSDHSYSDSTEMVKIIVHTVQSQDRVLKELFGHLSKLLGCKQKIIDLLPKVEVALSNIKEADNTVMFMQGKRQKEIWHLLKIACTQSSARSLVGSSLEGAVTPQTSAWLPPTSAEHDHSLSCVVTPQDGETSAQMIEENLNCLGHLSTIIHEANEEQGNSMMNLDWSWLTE
As to conditions: at 0.1 µM.

Assay [7] has as its target T2, Inhibitor of nuclear factor kappa-B kinase subunit alpha (Homo sapiens). As to conditions: at 1 µM.
For assay [8], the target named is T3, Inhibitor of nuclear factor kappa-B kinase subunit beta (Homo sapiens) (UniProt O14920).
T3 sequence (whole entry): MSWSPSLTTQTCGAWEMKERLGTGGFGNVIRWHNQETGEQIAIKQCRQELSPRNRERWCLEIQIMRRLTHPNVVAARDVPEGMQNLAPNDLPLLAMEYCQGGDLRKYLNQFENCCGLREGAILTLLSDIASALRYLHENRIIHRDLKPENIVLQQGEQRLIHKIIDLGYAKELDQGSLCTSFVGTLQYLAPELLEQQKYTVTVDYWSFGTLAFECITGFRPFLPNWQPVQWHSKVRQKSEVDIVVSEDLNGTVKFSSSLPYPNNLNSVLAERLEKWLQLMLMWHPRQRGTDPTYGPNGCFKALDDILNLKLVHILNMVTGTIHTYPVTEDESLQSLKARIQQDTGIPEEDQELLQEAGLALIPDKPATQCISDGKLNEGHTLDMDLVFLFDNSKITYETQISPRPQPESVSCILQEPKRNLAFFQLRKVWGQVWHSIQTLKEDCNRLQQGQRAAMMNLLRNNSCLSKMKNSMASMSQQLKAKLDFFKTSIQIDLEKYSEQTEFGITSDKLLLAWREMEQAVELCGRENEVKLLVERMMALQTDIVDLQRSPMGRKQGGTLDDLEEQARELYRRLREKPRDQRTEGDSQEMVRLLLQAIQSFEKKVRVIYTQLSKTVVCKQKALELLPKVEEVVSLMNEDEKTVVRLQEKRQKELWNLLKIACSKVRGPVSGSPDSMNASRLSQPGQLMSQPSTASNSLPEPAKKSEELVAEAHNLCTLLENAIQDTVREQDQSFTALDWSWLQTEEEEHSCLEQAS
As to conditions: at 0.1 µM.

The target in assay [9] is T3, Inhibitor of nuclear factor kappa-B kinase subunit beta (Homo sapiens). The note with it: at 1 µM.
Assay [10] deals with T4, Inhibitor of nuclear factor kappa-B kinase subunit epsilon (Homo sapiens) (UniProt Q14164).
T4 sequence (whole entry): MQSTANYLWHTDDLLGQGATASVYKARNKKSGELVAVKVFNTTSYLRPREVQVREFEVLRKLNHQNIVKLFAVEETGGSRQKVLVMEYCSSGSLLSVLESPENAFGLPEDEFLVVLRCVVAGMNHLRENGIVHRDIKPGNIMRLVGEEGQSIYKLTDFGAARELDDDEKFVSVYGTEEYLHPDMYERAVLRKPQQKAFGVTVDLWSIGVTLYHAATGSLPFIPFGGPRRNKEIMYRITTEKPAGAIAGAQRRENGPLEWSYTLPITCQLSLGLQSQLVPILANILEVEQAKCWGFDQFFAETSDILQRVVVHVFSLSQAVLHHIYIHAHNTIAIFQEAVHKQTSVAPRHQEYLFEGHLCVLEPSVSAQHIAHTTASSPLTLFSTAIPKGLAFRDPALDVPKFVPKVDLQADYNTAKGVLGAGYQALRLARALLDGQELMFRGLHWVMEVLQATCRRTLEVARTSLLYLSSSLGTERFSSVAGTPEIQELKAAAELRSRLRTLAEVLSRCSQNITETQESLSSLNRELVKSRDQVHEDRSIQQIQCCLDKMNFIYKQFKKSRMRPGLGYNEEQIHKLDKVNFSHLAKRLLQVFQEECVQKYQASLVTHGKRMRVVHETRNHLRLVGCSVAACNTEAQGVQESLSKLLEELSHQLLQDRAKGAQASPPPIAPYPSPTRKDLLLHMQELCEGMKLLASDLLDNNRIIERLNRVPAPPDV
The note with it: at 0.1 µM.

Assay [11] deals with T4, Inhibitor of nuclear factor kappa-B kinase subunit epsilon (Homo sapiens). As to conditions: at 1 µM.
The target in assay [12] is T5, Serine/threonine-protein kinase Nek1 (Homo sapiens) (UniProt Q96PY6).
T5 sequence (whole entry): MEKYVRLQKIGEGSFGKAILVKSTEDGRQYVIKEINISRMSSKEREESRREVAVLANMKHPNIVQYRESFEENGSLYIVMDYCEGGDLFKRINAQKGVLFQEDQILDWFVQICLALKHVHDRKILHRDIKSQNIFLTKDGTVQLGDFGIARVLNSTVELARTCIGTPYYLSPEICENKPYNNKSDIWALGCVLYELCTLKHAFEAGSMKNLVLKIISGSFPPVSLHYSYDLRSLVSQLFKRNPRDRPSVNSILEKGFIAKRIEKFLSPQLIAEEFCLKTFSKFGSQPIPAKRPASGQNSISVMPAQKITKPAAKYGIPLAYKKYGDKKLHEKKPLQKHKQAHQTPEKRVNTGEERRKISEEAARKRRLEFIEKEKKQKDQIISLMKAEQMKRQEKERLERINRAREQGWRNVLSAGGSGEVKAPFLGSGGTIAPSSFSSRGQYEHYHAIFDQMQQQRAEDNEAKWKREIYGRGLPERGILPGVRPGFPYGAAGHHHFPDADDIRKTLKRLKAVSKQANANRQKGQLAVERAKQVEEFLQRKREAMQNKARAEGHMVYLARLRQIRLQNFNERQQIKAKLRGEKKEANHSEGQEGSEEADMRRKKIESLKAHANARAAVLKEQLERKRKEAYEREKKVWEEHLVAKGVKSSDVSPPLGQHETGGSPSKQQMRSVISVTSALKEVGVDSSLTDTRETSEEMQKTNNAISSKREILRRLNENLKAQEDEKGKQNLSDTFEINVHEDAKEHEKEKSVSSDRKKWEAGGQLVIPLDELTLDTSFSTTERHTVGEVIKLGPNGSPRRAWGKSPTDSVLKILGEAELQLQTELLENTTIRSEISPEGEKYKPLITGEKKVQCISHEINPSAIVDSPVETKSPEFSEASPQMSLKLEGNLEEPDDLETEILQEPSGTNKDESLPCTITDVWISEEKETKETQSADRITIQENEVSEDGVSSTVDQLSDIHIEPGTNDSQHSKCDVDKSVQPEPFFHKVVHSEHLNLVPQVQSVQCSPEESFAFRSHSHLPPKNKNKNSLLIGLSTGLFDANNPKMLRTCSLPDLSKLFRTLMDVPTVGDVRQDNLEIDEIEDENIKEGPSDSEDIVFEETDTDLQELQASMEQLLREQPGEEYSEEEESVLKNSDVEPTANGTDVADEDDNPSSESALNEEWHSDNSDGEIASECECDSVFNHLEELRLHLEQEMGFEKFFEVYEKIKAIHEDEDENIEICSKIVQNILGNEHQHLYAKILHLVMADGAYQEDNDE
As to conditions: at 0.1 µM.

Assay [13] addresses T5, Serine/threonine-protein kinase Nek1 (Homo sapiens). The note with it: at 1 µM.
In assay [14] the target is T6, Serine/threonine-protein kinase Nek2 (Homo sapiens) (UniProt P51955).
T6 sequence (whole entry): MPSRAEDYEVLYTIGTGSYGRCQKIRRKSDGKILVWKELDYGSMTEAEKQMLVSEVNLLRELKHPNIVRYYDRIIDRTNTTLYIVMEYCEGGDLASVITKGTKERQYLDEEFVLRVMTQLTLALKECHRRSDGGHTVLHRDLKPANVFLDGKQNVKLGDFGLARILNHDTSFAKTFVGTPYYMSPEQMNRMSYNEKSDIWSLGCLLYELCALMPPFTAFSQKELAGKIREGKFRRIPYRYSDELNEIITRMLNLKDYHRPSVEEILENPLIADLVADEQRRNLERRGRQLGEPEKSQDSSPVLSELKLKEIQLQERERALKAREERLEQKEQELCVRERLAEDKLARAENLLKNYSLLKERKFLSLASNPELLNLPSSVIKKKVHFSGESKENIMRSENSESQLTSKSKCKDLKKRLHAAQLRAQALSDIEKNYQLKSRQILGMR
As to conditions: at 0.1 µM.

Assay [15] has as its target T6, Serine/threonine-protein kinase Nek2 (Homo sapiens). The note with it: at 1 µM.
Assay [16] concerns the target Serine/threonine-protein kinase Nek6 (Homo sapiens) (UniProt Q9HC98). The note with it: at 0.1 µM.
The target is the same in assay [17]. As to conditions: at 1 µM.
Assay [18] deals with Serine/threonine-protein kinase Nek7 (Homo sapiens) (UniProt Q8TDX7). The note with it: at 0.1 µM.
Assay [19] has the same target. As to conditions: at 1 µM.
The target of assay [20] is T7, Serine/threonine-protein kinase Nek9 (Homo sapiens) (UniProt Q8TD19).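 Note: reported value is the mean percent inhibition of NEK9.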
T7 sequence (whole entry): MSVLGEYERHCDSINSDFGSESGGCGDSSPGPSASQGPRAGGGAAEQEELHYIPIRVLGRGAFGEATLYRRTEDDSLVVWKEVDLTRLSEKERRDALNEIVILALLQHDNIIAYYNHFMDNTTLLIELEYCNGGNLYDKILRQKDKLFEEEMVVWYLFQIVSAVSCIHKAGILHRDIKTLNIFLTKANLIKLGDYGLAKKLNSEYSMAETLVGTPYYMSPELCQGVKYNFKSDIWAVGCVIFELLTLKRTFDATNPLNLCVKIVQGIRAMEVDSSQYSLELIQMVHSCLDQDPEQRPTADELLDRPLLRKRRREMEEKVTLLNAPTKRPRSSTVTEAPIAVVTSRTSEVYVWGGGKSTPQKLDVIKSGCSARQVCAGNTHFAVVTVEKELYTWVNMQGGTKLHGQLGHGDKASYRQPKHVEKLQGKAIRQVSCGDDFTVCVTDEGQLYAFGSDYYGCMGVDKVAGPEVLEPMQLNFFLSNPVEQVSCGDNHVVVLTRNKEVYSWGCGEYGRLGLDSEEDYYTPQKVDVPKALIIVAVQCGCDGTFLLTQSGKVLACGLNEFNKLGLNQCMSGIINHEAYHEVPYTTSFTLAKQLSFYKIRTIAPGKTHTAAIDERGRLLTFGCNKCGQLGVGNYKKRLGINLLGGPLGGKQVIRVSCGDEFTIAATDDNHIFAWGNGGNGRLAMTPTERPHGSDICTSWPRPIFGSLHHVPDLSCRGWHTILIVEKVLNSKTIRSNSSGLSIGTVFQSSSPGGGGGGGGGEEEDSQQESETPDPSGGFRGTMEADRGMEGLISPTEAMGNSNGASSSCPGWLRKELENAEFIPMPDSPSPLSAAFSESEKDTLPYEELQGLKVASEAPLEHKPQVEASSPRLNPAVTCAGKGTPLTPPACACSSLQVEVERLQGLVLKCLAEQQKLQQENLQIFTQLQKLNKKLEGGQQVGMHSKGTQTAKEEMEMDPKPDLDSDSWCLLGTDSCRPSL
The note with it: at 0.1 µM.

One molecule from ChEMBL document CHEMBL1961873, “Compounds: GSK PKIS; Assays: Nanosyn kinase panel” (2012) can be followed below.

Serine/threonine-protein kinase Nek6 (Homo sapiens), sequence (Q9HC98 whole entry): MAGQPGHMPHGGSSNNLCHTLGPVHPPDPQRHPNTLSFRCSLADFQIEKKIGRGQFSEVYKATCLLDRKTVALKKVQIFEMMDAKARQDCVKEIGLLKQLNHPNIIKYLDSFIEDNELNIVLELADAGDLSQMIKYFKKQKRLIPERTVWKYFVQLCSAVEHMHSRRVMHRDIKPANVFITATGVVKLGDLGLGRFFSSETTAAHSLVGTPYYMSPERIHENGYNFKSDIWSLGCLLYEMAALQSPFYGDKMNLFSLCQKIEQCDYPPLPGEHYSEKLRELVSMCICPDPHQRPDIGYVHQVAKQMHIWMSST
Casein kinase II subunit alpha (Homo sapiens), sequence (P68400 whole entry, looked up): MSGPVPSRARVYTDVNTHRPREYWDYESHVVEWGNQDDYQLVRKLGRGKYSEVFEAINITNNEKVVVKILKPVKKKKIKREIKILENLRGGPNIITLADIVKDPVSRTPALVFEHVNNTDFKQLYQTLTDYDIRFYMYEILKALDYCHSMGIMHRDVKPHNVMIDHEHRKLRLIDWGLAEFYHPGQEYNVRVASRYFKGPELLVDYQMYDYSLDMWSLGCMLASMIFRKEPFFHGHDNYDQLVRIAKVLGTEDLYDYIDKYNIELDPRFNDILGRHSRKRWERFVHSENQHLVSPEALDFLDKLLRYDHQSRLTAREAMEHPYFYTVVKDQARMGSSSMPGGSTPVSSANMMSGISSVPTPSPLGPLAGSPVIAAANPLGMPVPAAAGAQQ
Serine/threonine-protein kinase Nek7 (Homo sapiens), sequence (Q8TDX7 whole entry, looked up): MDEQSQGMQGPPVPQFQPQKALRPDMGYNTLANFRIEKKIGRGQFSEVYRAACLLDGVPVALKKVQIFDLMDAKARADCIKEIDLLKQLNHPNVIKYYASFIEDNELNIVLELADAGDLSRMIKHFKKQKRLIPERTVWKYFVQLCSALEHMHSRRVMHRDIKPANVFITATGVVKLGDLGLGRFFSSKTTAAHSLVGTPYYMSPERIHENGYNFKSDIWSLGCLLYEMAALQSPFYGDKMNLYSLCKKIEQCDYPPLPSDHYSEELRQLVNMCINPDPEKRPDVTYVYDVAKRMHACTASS
Sphingosine kinase 1 (Homo sapiens), sequence (Q9NYA1 whole entry): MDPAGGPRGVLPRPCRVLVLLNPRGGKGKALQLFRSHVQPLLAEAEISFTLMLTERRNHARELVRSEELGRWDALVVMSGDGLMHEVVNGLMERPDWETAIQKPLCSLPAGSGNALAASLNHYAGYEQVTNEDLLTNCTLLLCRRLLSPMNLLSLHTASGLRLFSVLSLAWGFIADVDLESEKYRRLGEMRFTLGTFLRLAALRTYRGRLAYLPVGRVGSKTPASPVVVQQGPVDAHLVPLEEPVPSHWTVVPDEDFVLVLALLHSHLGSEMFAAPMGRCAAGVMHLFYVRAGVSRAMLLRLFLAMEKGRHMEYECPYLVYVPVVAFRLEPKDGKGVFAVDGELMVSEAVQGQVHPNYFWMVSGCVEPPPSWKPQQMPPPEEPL

Take `CCOc1ccc2c(-c3ccnc(Nc4cccc(C(F)(F)F)c4)n3)cnn2n1`: the inhibition (as a rule, the drop in the measured response relative to a control, in per cent) in assay [1] was -1.13%; in assay [2], 2.38%; in assay [3] it was -1.13%; in assay [4], 5.72%; in assay [5], 7.82%; in [6], 11.5%. Moreover, the inhibition amounted to 6.76% in assay [7]; 4.08% in assay [8]; 3.66% in [9]; 8.35% in assay [10]; 12.1% in assay [11]; 2.34% in assay [12]. For the same molecule, the inhibition in assay [13] came out at 1.31%; in assay [14], 0.57%; in assay [15], 1.02%; in assay [16] it was 0.83%; in assay [17], 2.66%; in [18], 1.88%. In addition, the inhibition in [19] was determined as 0.03%; in assay [20], 7.49%.
